TDP1 cell noCPT: qHTS for Inhibitors of human tyrosyl-DNA phosphodiesterase 1 (TDP1): qHTS in cells in absence of CPT; DT40 Tdp1-/- hTDP1 cells, no CPT, ATP luminescence, 48 h; Potency, µM (series often up to 46.2 µM), actives largely listed as inhibitors; actives 15% (n = 420,000); AID 686978, 2013; further: nearly all actives have a fitted effect of over 55% in size
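Luminescent ATP content (CellTiter-Glo) served as the growth readout. Knockout chicken DT40 cells expressing human TDP1 were exposed to compounds without camptothecin for a minimum 48 hr at 37 °C.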
HT1080-NT tox: kills 2HG-producing HT-1080-NT fibrosarcoma cells. Potency, µM (doses to about 46.1 µM), actives largely listed as cytotoxic. actives 1.6% (n = 360,000). AID 686970. HT-1080-NT fibrosarcoma viability, CellTiter-Glo ATP luminescence, 48 h;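 further: NT is the 2HG producing partner of a matched IDH1 knockdown line; nearly all actives have a fitted effect of over 55% in size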
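Read-out is CellTiter-Glo luminescence after 10 minutes at room temperature, following 48 hours' compound treatment of HT-1080-NT cells (750 cells/well, RPMI, 5% FBS, 37 degrees C).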
DT40 TDP1 CPT: growth inhibition of DT40 Tdp1-/-;hTDP1 cells with camptothecin (screen for TDP1 inhibitors); chicken DT40 Tdp1-/-;hTDP1 cells + 20 nM CPT, ATP luminescence, 48 h; Potency, µM (series often up to 46.2 µM), actives largely listed as inhibitors; actives 12% (n = 420,000); AID 686979; further: nearly all actives have a fitted effect of over 55% in size
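Cell growth measured by CellTiter-Glo luminescence after a minimum 48 h, 37 C compound exposure with 20 nM CPT in Tdp1-knockout DT40 cells stably expressing hTDP1, seeded 400/well; qHTS titration format.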
KB-3-1 tox: KB-3-1 parental cell cytotoxicity; Potency, µM (highest dose often 46.1 µM), most hits filed as cytotoxic; KB-3-1 viability, CellTiter-Glo ATP luminescence, 72 h; actives 1.4% (n = 400,000); further: nearly all actives have a fitted effect of over 60% in size
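72 h, 37 °C compound treatment of KB-3-1 parental cells; CellTiter-Glo added, 10 min, luminescence read. Data corrected against DMSO-only plates and normalized before curve fitting.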
KB-V1 cytotox: KB-V1 MDR subline cytotoxicity | actives 3.4% (n = 400,000) | KB-V1 MDR cells viability, CellTiter-Glo, 72 h | Potency, µM (titrated, usually from 46.1 µM), most hits filed as cytotoxic; further: nearly all actives have a fitted effect of over 60% in size
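Readout: CellTiter-Glo luminescence, 10 min after addition. Cells: KB-V1 MDR subline, 72 h at 37 degrees C with compound. Analysis: corrected, normalized data fitted to concentration-effect curves.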
HT1080 IDH1KD tx: HT-1080 IDH1 knockdown cell toxicity (counter line) | Potency, µM (top dose mostly 46.1 µM), most hits filed as cytotoxic | actives 2% (n = 360,000) | AID 686971 | HT-1080 IDH1 knockdown viability, ATP luminescence, 48 h
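IDH1KD HT-1080 cells, 750/well, RPMI + 5% FBS; compound pinned after 2 h settling; 48 h, 37 °C; CellTiter-Glo luminescence; % activity normalised to DMSO and no-cell wells; curves fitted, classed by r2 and efficacy.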
Hits are given with their value; – = inactive; ? = inconclusive; · = no result given; ! = not active in a repeat; [ ] = another dose, or the depositor's remark. A selection: hits, their analogues and other compounds. The true share with any hit is near 19%. The call rests on the fitted dose curve; in most records, active means well fitted curve in the direction sought with a large enough effect; inconclusive means small, poorly fitted or top-dose-only effect, or another doubt; inactive means no such curve, though single readings can be large; an effect the other way counts as inactive or inconclusive.

SMILES	TDP1 cell noCPT	HT1080-NT tox	DT40 TDP1 CPT	KB-3-1 tox	KB-V1 cytotox	HT1080 IDH1KD tx
CCN(CC)C(=O)CSc1nnc(SC(C)C(=O)NC2CC2)s1 (stereo not drawn)	–	–	–	–	25.9µM	–
CCn1c(/C=C/c2c(C)n(CC)c3ccccc23)nc2ccccc2c1=O	?	–	?	–	1.64µM	–
S=C(c1cn(CCOc2cccc3ccccc23)c2ccccc12)N1CCCC1	13µM	–	10.3µM	18.4µM	?	–
CCN(CC)C(=S)SCC(=O)Nc1cccc(C(F)(F)F)c1	?	–	–	–	–	–
O=C(c1ccncc1)c1ccc(N2CCN(C3CC(=O)N(Cc4cccs4)C3=O)CC2)cc1 (stereo not drawn)	23µM	12µM	16µM	?	–	–
CCCN(C(=O)CSc1nnc(-c2ccncc2)n1CCC)c1c(N)n(Cc2ccccc2)c(=O)[nH]c1=O	–	–	–	–	–	–
CN(C)CCCN(C(=O)c1ccc(S(=O)(=O)N(C)Cc2ccccc2)cc1)c1nc2cc3c(cc2s1)OCO3	16µM	?	–	–	?	?
CC(=O)n1cc(Nc2ccc([N+](=O)[O-])cc2)c2ccccc21	?	–	?	–	?	–
CN1CCN(c2nc3ccccc3nc2NS(=O)(=O)c2ccc(Br)cc2)CC1	–	–	–	–	–	–
O=C(CCS(=O)(=O)c1ccccc1Cl)NCCC1=CCCCC1	–	–	–	–	–	–
Cc1cc2c3c(c1)C1(C(=O)N3C(C)(C)CC2C)C(C#N)=C(N)Oc2n[nH]c(C)c21 (stereo not drawn)	?	?	?	?	–	?
CN1CCN(c2ncc3ncc(=O)n(-c4ccccc4)c3n2)CC1	–	·	–	·	·	·
Cc1ccc(N(Cc2cccs2)C(=O)C(C)Oc2ccc(Cl)c(C)c2)cc1 (stereo not drawn)	9.2µM	·	11.6µM	?	–	·
COc1ccc(-c2oc3ccc(-c4cc(OC)c(OC)c(OC)c4)cc3c2C#Cc2ccccn2)cc1	?	–	18.4µM	–	?	–
CCN(CC(=O)Nc1ccc(C(=O)OC)cc1)Cc1ccccc1	–	–	–	–	–	–
CCCCOc1ccc(C(=O)N/C(=C\c2ccc(Br)cc2)C(=O)NC2CCCCC2)cc1	?	·	5.2µM	–	–	·
O=C(Nc1ncc(S(=O)(=O)c2ccc([N+](=O)[O-])cc2)s1)c1cccc2ccccc12	20.6µM	?	14.6µM	–	–	?
Cc1c(C(=O)C(=O)N2CC=C(c3ccccc3)CC2)c2ccccc2n1C	2.59µM	2.59µM	2.91µM	2.91µM	3.66µM	2.31µM
COc1ccc(/C=N/NC(=O)Cn2nc([N+](=O)[O-])cc2C)c(OC)c1OC	–	–	–	–	–	–
O=C(CCS(=O)(=O)c1ccc(Cl)cc1)Nc1nc(-c2ccncc2)cs1	13µM	–	16µM	–	–	–
COc1ccc(NS(=O)(=O)c2cccc(C(=O)NCCCn3ccnc3)c2)cc1	–	–	–	–	–	–
C(=N\Nc1nc2ccccc2s1)/c1cccs1	?	10µM	16.4µM	–	?	11.2µM
Cc1cnc(NC(=O)C2CC(=O)N(c3ccc4c(c3)OCCO4)C2)s1 (stereo not drawn)	–	–	–	–	14.6µM	–
CC(C)CN(CC(C)C)C(=O)CN1C(=O)NC2(CCCc3ccccc32)C1=O (stereo not drawn)	–	–	–	–	?	–
CC1CCC(NC(=O)CC(C)(C)Cc2nc3ccccc3c(=O)[nH]2)CC1 (stereo not drawn)	23µM	?	16µM	–	–	?
SMILES	TDP1 cell noCPT	HT1080-NT tox	DT40 TDP1 CPT	KB-3-1 tox	KB-V1 cytotox	HT1080 IDH1KD tx
COC(=O)[C@]12CCCCC=C1N(CCC1=CCCCC1)C(=O)[C@H](CC(=O)NCc1ccc(C)o1)C2	?	–	?	–	–	?
Cc1cc(C)c2c(=O)n(CC(=O)N3CCC(N4CCCCC4)CC3)sc2n1	15µM	–	15µM	–	–	–
CC1CCCN(C(=O)C(Cc2ccccc2)n2cccc2)C1 (stereo not drawn)	–	–	15µM	–	–	–
O=C(Nc1ccccn1)C1CCN(S(=O)(=O)c2ccc3c(c2)OCCCO3)CC1	–	–	–	–	–	–
CCN(c1ccccc1)S(=O)(=O)c1ccc(C(=O)NCC(=O)Nc2ccc(F)c(F)c2F)cc1	15µM	?	15µM	?	?	?
CCc1nn2c(=O)cc(COC(=O)CNC(=O)c3ccccc3)nc2s1	–	·	–	–	–	·
COc1ccc([C@H]2/C=C\CN(S(=O)(=O)c3ccc(C)cc3)[C@@H](C)C(=O)N2Cc2ccc(F)cc2)cc1	?	–	18µM	–	?	–
Cc1ccccc1N1CCN(S(=O)(=O)c2nnc(NC(=O)c3ccc(C(C)C)cc3)s2)CC1	?	·	?	–	–	·
CCc1nc(Sc2nnnn2-c2ccccc2)c2c3c(sc2n1)CCCC3	18µM	–	16µM	–	?	–
O=c1[nH]c(CSc2nnnn2-c2ccc(Cl)cc2)nc2ccccc12	?	–	–	–	–	–
COc1cccc(OC)c1C(=O)Nc1sc2c(c1C#N)CCC2	–	–	–	–	–	–
CC(=O)c1ccc(OC2(C)CCN(Cc3cc4ccccc4[nH]3)C2)cc1 (stereo not drawn)	8.2µM	–	4.1µM	–	–	–
CCN(CC)C(=S)SCC(=O)c1ccc(F)cc1	4.11µM	?	2.91µM	?	18.4µM	?
S=c1sc2c(Cl)ncnc2n1-c1ccccc1	10.3µM	20.6µM	16.4µM	?	?	?
Cc1ccc2oc(=O)n(Cc3ccccc3Cl)c2c1	–	·	–	–	–	·
COc1ccc(Cl)cc1NC(=O)CN(C)CC(=O)N(CC(C)C)c1c(N)n(CC(C)C)c(=O)[nH]c1=O	–	–	–	–	?	–
Cc1cc(C(=O)CN2C(=O)C(=O)N(Cc3ccco3)C2=O)c(C)n1CCc1ccc(F)cc1	?	?	21µM	18µM	15µM	?
CCOc1ccc(/C=N/n2cc(-c3ccccc3)[nH]c2=S)cc1	5.2µM	–	2.6µM	–	–	–
COc1ccc(CN(CCC(c2ccco2)C(C)C)C(C)=O)cc1OC (stereo not drawn)	?	–	?	–	?	–
CCC(=O)N1CCC1(C)C(=O)Nc1cc(-c2ccccc2)nn1C (stereo not drawn)	–	?	–	–	–	–
CC(=O)Nc1ccc(NC(=O)c2nc(S(=O)(=O)Cc3ccc(F)cc3)ncc2Cl)cc1	0.411µM	·	0.731µM	·	·	·
Cc1cc(-c2cccnc2)c(C#N)c(SCC#N)n1	–	–	–	–	–	–
CNC(C)C(=O)NC(C(=O)NC(C)C(=O)NNc1ccccc1)C(C)C (stereo not drawn)	–	?	–	–	–	?
OC[C@@H]1CN(Cc2ccccc2)C[C@H](n2cnc3c(NCc4ccc(F)cc4)ncnc32)O1	?	–	?	–	?	–
COc1ccccc1-c1nc(SCC(=O)Nc2ccccc2)n[nH]1	–	–	–	–	–	–
Cc1cc(C)n(-c2nc(NCCN(C)C)c3c4c(sc3n2)CCCC4)n1	6.51µM	20.6µM	8.2µM	–	?	20.6µM
O=C(NC1CCCCC1)C(C1CC1)n1c(=O)c(-c2ccccc2)nc2ccccc21 (stereo not drawn)	16µM	–	?	–	?	?
Cc1ccc(C)c(OCC(=O)N(Cc2nnc(-c3ccccc3Cl)o2)C2CC2)c1	?	–	?	–	–	–
Cc1ccc(CC(=O)NCc2ccc(F)cc2)cc1	4.61µM	9.2µM	4.11µM	?	?	7.31µM
